Experimental findings from ChEMBL document CHEMBL3988442, “University of Dundee, Small-Polar-MMV Screening Library” (2021) are described below.

For some of these results: Measured potencies and affinities stand elsewhere.

What all share (set-up): scale not given: direction of the effect not stated beside the values
Experiment [1] addresses Protein translocase subunit SecA (Escherichia coli (strain K12)) (UniProt P10408). The experiment in a line: Assay to Identify E. coli SecA ATPase Inhibitors. Type of experiment: functional. As to conditions: 30 µM.
Experiment [2] addresses T1, Ubiquitin-activating enzyme e1, putative (Leishmania donovani (strain BPK282A1)) (UniProt E9BSI1).
T1 sequence (whole entry): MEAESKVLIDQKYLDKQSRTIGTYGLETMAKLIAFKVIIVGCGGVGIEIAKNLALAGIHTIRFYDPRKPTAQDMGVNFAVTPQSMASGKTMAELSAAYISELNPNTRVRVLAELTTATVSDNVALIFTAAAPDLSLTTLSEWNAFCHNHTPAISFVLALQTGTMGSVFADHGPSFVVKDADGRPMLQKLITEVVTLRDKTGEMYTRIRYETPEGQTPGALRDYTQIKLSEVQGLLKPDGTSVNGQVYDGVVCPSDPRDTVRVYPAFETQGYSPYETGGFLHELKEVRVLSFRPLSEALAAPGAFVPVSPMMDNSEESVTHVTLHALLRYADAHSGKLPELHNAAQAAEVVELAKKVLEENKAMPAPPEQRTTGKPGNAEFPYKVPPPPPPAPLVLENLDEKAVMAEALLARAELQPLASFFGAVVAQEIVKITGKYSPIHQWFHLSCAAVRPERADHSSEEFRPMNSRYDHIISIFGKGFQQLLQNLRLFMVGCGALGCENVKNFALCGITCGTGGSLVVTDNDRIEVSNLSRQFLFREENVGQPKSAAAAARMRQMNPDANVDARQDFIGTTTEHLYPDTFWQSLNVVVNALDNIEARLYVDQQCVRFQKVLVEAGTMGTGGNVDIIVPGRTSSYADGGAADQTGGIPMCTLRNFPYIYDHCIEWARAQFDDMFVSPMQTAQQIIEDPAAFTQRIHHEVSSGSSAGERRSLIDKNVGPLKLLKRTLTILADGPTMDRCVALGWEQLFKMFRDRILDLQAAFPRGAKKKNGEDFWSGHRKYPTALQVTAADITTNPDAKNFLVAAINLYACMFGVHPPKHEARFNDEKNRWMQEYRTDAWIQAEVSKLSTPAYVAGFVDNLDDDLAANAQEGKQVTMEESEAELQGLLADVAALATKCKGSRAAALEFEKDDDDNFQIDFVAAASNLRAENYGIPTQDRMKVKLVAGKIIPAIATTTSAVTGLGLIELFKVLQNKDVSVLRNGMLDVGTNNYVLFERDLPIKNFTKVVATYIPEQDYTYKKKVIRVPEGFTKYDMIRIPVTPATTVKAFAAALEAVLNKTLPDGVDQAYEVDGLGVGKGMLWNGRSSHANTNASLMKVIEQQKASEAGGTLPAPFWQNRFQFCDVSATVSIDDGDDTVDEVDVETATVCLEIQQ
The experiment in a line: Leishmania donovani Ubiquitin Activating Enzyme (LdE1). The format is functional. Conditions: 30 µM.

Experiment [3] addresses AMP-activated protein kinase, AMPK (Homo sapiens) (UniProt P54646+O43741+P54619+Q9UGJ0+Q9Y478+Q13131+Q9UGI9). The experiment in a line: AMP-dependent Kinase enzyme assay. An in vitro enzyme assay that detects ADP turnover that is directly proportional to AMPK activity. This uses naive AMPK that is activated during the assay with MK-8722. Type of experiment: functional. As to conditions: 30 µM.

Experiment [4] addresses Sialic acid-binding Ig-like lectin 9 (Homo sapiens) (UniProt Q9Y336). The experiment in a line: Hs-Siglec9 ALPHAscreen SOP 20170721. As to conditions: 10 µM. In general terms: Bead proximity is the source of the signal in Alpha formats.
The next experiment deals with Trypanosoma cruzi. The experiment in a line: Trypanosoma cruzi phosphomannomutase and mannose-1-phosphate guanylyltransferase assay. Type of experiment: functional. Conditions: 10 µM.
The target of experiment [5] is T2, Arginase-2, mitochondrial (Homo sapiens) (UniProt P78540).
T2 sequence (whole entry): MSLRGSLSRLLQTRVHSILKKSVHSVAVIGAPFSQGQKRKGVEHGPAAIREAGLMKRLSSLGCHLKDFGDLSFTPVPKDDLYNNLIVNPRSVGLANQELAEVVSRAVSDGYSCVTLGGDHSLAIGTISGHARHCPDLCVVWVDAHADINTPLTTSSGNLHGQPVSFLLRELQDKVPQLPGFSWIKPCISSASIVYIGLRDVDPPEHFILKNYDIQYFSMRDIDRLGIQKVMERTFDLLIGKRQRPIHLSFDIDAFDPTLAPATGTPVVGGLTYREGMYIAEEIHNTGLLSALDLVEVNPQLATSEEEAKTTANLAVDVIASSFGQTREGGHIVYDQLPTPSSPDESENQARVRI
The experiment in a line: in vitro enzyme assay to detect the production of urea directly proportional to the activity of Arginase II. Note: in the data most compounds retested in dose-response had high values. The format is functional. As to conditions: 33.3 µM.

The target of experiment [6] is T3, Proteasome subunit beta (Trypanosoma cruzi) (UniProt O96673).
T3 sequence (whole entry): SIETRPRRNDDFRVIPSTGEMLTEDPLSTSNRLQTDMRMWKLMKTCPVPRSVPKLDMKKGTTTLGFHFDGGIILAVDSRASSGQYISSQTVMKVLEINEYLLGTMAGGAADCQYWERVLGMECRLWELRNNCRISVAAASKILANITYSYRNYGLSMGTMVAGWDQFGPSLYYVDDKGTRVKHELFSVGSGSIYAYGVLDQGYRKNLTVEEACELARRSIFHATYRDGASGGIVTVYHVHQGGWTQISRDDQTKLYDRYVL
The experiment in a line: Trypanosoma cruzi proteasome chymotrypsin-like activity (TcProtChymo) assay. Note: in the data most compounds retested in dose-response had high values. Type of experiment: functional. As to conditions: 9.37 µM.

The species named for a further experiment is Homo sapiens. The experiment in a line: To identify inhibition of the IFN signalling (Jak-Stat) pathway via expression of an eGFP reporter gene under the control of an IFN-stimulated response element (ISRE) containing MxA promoter. The format is functional. As to conditions: 30 µM.
Experiment [7] addresses T4, Tyrosyl-tRNA synthetase, putative (Trypanosoma cruzi (strain CL Brener)) (UniProt Q4DSP6).
T4 sequence (whole entry): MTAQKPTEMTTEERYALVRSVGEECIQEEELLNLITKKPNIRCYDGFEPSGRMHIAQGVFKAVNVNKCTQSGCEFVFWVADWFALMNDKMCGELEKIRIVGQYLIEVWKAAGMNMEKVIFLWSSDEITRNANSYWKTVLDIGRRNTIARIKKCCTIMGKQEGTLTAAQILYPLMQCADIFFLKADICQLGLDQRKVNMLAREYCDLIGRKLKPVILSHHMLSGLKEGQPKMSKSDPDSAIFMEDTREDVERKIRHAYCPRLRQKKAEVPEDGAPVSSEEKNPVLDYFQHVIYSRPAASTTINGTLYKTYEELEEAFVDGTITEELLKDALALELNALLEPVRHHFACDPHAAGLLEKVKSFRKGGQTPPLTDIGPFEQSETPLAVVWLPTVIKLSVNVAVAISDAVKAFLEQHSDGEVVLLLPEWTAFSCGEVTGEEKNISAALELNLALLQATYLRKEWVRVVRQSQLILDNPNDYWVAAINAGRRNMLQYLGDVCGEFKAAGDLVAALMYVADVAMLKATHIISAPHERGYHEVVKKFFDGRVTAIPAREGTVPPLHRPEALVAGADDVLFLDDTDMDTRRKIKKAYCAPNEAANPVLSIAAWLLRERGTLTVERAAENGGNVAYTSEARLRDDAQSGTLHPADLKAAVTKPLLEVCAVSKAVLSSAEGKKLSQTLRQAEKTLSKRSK
The experiment in a line: Trypanosoma cruzi tyrosyl tRNA synthetase (TcYRS) _High Tyrosine SOP. Note: in the data most compounds retested in dose-response had high values. Type of experiment: functional. As to conditions: 30 µM.

Experiment [8] concerns the target T4, Tyrosyl-tRNA synthetase, putative (Trypanosoma cruzi (strain CL Brener)). The experiment in a line: Trypanosoma cruzi tyrosyl tRNA synthetase (TcYRS) SOP. The format is functional. As to conditions: 30 µM.
For experiment [9], the target named is Chromo domain-containing protein 1 (Saccharomyces cerevisiae (strain ATCC 204508 / S288c) (Baker's yeast)) (UniProt P32657). The experiment in a line: ScCHD-1 Enzyme Inhibition Assay. Note: in the data most compounds retested in dose-response had high values. Conditions: 30 µM. The format is functional.
Sequence of Chromo domain-containing protein 1 (Saccharomyces cerevisiae (strain ATCC 204508 / S288c) (Baker's yeast)) (P32657 whole entry, the tested form may be a part): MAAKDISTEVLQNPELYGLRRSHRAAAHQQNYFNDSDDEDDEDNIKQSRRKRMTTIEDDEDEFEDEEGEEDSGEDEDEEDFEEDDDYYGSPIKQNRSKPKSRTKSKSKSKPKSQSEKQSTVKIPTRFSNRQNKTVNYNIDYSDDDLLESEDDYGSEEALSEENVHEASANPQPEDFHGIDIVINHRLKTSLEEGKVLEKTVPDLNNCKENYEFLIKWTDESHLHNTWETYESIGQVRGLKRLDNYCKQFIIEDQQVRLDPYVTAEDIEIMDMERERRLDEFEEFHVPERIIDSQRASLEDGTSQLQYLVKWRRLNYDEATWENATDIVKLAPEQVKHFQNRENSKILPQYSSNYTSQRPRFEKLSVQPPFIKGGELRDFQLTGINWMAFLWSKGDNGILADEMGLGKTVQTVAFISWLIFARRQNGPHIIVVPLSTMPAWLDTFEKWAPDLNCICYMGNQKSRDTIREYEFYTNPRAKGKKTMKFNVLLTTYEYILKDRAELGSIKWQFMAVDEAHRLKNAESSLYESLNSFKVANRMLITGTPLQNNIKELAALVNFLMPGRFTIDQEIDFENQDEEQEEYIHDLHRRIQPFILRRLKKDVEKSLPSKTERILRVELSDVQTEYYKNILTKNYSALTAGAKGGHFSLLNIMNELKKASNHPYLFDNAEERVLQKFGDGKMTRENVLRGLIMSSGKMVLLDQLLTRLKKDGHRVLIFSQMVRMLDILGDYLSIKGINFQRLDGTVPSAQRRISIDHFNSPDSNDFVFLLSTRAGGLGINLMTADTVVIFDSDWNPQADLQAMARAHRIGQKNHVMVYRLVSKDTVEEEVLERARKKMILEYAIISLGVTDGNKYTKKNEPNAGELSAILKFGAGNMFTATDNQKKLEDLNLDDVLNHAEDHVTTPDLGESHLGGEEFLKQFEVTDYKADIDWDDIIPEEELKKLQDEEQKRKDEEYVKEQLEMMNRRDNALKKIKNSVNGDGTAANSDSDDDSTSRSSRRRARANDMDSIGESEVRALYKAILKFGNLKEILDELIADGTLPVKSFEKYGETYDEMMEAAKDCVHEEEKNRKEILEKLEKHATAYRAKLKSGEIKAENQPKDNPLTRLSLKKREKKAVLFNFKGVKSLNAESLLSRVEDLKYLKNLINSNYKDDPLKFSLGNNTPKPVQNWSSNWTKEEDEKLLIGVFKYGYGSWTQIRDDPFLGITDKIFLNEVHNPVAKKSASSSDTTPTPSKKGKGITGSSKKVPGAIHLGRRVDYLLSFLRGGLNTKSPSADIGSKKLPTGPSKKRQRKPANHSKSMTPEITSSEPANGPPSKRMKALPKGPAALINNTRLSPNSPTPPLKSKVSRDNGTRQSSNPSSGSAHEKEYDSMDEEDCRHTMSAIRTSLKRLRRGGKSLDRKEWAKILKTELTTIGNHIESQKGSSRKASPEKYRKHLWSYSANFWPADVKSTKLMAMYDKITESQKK

Sequence of Protein translocase subunit SecA (Escherichia coli (strain K12)) (P10408 whole entry): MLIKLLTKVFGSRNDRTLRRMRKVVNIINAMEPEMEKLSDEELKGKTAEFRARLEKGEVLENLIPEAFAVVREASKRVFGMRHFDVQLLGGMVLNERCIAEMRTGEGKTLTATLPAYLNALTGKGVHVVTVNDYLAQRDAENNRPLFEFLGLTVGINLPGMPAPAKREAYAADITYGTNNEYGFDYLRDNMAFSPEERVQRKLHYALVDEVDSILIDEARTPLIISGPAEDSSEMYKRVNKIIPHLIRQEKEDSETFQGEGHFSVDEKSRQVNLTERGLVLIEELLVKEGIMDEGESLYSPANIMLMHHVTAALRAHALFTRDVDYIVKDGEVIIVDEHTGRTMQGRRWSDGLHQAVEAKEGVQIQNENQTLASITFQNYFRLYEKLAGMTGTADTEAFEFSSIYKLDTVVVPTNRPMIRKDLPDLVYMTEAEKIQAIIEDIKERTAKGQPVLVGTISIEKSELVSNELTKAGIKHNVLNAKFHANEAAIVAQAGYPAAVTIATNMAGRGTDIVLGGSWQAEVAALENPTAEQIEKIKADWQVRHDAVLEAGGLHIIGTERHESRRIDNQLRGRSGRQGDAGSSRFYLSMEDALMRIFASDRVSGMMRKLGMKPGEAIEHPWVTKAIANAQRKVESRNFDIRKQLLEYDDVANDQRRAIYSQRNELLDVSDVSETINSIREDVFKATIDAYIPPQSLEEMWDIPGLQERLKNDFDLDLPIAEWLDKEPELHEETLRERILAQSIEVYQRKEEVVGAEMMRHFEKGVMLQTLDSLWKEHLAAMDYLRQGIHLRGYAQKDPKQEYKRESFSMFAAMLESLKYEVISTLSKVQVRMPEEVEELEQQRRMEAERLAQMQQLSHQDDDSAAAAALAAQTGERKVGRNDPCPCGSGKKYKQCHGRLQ
Sequence of Sialic acid-binding Ig-like lectin 9 (Homo sapiens) (Q9Y336 whole entry): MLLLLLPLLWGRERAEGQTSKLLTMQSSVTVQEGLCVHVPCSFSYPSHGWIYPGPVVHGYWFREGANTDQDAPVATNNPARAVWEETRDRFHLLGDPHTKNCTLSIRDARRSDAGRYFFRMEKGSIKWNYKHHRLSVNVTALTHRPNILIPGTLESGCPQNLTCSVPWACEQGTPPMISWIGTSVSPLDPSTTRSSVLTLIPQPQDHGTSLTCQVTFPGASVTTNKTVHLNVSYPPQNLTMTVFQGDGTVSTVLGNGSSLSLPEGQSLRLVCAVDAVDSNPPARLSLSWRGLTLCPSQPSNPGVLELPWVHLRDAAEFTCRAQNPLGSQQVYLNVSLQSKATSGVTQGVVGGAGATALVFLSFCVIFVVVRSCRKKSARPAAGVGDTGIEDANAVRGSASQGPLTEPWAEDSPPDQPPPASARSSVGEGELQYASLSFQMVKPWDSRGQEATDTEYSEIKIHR

Consider `CC(O)CN1CCC(CNCc2c[nH]nc2C(C)(C)C)CC1` (stereo unspecified), for which the Percent Effect in [1] was -6.44%; in experiment [2] it was 18.9%; in experiment [3], -5.82%; in experiment [4], 1.39%; in the experiment with Trypanosoma cruzi, -6.7%; in experiment [5] it was -2%. In addition, the Percent Effect in [6] was 11.9%; in the experiment listed under Homo sapiens it was 13.9%; in [7] it was 4.43%; in experiment [8], 3.7%; in experiment [9] it was -9.13%.
`CC(O)CN(CC(=O)NC(=O)NC1CC1)c1ccccc1` (stereo unspecified): the Percent Effect in experiment [1] is -7.41%; in experiment [2], 15.6%; in experiment [3], -2.19%; in experiment [4] it was -7.69%; in the experiment with Trypanosoma cruzi, -2.64%; in experiment [5] it was -3.16%. Further, the Percent Effect is 3.64% in experiment [6]; 6.08% in the experiment listed under Homo sapiens; 5.71% in [7]; 2.35% in [8]; -17.8% in experiment [9].
For the compound `CCc1nc(C2CCCN(C(=O)c3ccc(OC(C)C)nc3)C2)no1` (stereo unspecified), the Percent Effect was -8.81% in experiment [1]; 5.2% in experiment [2]; -0.62% in [3]; -8.98% in experiment [4]; -3.43% in the experiment with Trypanosoma cruzi; 3.16% in [5]. In addition, the Percent Effect in experiment [6] was 1.05%; in the experiment filed under Homo sapiens, 15.9%; in [7], -0.952%; in [8], 0%; in experiment [9], -17.8%.
Turning to `c1cnc(-c2nc(CNCCn3cccn3)cs2)nc1`, the Percent Effect in [1] was -0.355%; in experiment [2] it was -2.63%; in experiment [3], 7.92%; in experiment [4], -0.779%; in the experiment with Trypanosoma cruzi it was -1.5%; in [5] it was -2.68%. Besides, the Percent Effect was 7.18% in experiment [6]; 9.32% in the experiment listed under Homo sapiens; -0.49% in experiment [7]; -4.88% in experiment [8]; -6.78% in [9].
For the compound `CN(Cc1cnn(C)c1)C(=O)Cn1c(CS(C)(=O)=O)nc2ccccc21`, the Percent Effect in experiment [1] is -1.5%; in experiment [2], 10.5%; in experiment [3], 3.77%; in [4] it was -0.257%; in the experiment on Trypanosoma cruzi, -3.6%; in [5] it was -8.28%. In addition, the Percent Effect is 11.2% in experiment [6]; 9.18% in the experiment listed under Homo sapiens; 5.32% in experiment [7]; 10.4% in [8]; -3.69% in experiment [9].
As for `Cn1nc(CNC(=O)c2nc3ccccc3s2)c2c1CCOC2`, the Percent Effect in experiment [1] is -1.59%; in experiment [2], 0%; in experiment [3] it was 8.14%; in [4], 0.56%; in the experiment with Trypanosoma cruzi, 5.03%; in experiment [5], -0.645%. Further, the Percent Effect in experiment [6] was 4.18%; in the experiment filed under Homo sapiens, 24.8%; in [7] it was 1.06%; in [8], 6.41%; in [9], -5.4%.
`CCOCC(O)CN1CCN(C(=O)c2cccnc2OC)CC1` (stereo unspecified): the Percent Effect is -3.44% in [1]; 0% in experiment [2]; 4.2% in experiment [3]; 3.65% in [4]; -0.936% in the experiment with Trypanosoma cruzi; 2.85% in experiment [5]. Further, the Percent Effect is -3.72% in [6]; 5.16% in the experiment listed under Homo sapiens; 3.88% in [7]; 0% in experiment [8]; 1.44% in [9].
Regarding `COCC(=O)N1Cc2cnc(Cc3ccc(OC)cc3)nc2C1`, the Percent Effect in experiment [1] was -5.39%; in [2], 5.48%; in experiment [3], -2.68%; in experiment [4], -3.21%; in the experiment on Trypanosoma cruzi it was 0.392%; in experiment [5], 3.64%. For the same compound, the Percent Effect was 10.3% in experiment [6]; 1.33% in the experiment filed under Homo sapiens; 8.6% in experiment [7]; 15% in [8]; -4.76% in experiment [9].
For `O=S(=O)(C1CC1)N1CCO[C@H]2[C@H](OCC3CCCC3)CC[C@@H]21`, the Percent Effect is -4.67% in experiment [1]; 0% in [2]; 1.22% in experiment [3]; -1.17% in experiment [4]; 4.83% in the experiment with Trypanosoma cruzi; -45.7% in experiment [5]. Also, the Percent Effect in [6] was 2.05%; in the experiment listed under Homo sapiens it was -5.99%; in experiment [7], 0%; in experiment [8] it was 5%; in experiment [9], -4.13%.
As for `O=C(NCC1(N2CCOCC2)CCSC1)Nc1ccc(F)cc1` (stereo unspecified), the Percent Effect in experiment [1] is 0.856%; in experiment [2], 5.41%; in experiment [3] it was -4.15%; in [4], 1.34%; with Trypanosoma cruzi it was 0.193%; in experiment [5], -2.86%. In addition, the Percent Effect was 17.9% in experiment [6]; -10.2% in the experiment filed under Homo sapiens; 5.82% in experiment [7]; 9.76% in [8]; -1.18% in experiment [9].
With `CNCC(=O)N1CCCC(c2cccc(Nc3nc(C)cc(C)n3)n2)C1` (stereo unspecified), the Percent Effect in experiment [1] is -3.22%; in experiment [2], 28.4%; in experiment [3], 6.16%; in [4], -10.1%; in the experiment with Trypanosoma cruzi it was 3.56%; in experiment [5], -5.34%. Further, the Percent Effect in experiment [6] was 14.3%; in the experiment listed under Homo sapiens, 22%; in experiment [7], 3.23%; in [8], 11.7%; in experiment [9], -21.5%.
